According to article PMC7862700, “An all-to-all approach to the identification of sequence-specific readers for epigenetic DNA modifications on cytosine”:

How the values were obtained:
Experiment in all cases: DAPPL (digital affinity profiling via proximity ligation, sequencing); 10 mM Tris-HCl pH 7.5, 50 mM NaCl, 1 mM DTT, 4% glycerol, room temperature, 30 min; GST-TFs on glutathione beads, 16-mer random dsDNA library, 0.1% formaldehyde crosslink after washing; high values mean tight binding
[1] = target: T1, FLI1 (Homo sapiens, UniProt Q01543 1-452); conditions: protein: recombinant; tags: N-terminal GST; dsDNA, one strand shown
T1 sequence: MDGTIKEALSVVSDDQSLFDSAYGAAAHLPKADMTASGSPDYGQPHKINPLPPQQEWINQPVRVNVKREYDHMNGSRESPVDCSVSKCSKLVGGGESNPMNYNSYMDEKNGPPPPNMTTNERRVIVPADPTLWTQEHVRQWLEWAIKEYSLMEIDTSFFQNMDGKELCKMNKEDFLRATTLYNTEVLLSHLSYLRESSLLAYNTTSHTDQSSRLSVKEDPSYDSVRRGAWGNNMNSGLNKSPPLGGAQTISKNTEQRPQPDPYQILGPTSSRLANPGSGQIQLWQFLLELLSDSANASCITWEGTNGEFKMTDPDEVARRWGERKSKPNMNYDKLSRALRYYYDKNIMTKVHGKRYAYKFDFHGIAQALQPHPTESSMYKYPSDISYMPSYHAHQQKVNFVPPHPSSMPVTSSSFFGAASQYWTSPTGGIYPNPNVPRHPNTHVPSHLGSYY
Method in brief: (§1)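 A tag-only sample was pooled with DNA-barcoded human transcription factors that had been expressed in yeast as GST fusions and captured on glutathione beads. The pools were incubated for 30 min at room temperature with 200 nmole of a random double-stranded 16-mer DNA library in Tris/NaCl/DTT/glycerol buffer, then washed, crosslinked with 0.1% formaldehyde, proximity-ligated (BsaI/T4 ligase, 1 h, 37 °C), PCR-amplified and sequenced on an Illumina NextSeq500. Binding signal is each hexamer's read frequency for a factor divided by its frequency for the tag-only sample.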

[2] = target: T2, ELK1 (Homo sapiens, UniProt P19419 1-428); conditions: protein: recombinant; tags: N-terminal GST; dsDNA, one strand shown
T2 sequence: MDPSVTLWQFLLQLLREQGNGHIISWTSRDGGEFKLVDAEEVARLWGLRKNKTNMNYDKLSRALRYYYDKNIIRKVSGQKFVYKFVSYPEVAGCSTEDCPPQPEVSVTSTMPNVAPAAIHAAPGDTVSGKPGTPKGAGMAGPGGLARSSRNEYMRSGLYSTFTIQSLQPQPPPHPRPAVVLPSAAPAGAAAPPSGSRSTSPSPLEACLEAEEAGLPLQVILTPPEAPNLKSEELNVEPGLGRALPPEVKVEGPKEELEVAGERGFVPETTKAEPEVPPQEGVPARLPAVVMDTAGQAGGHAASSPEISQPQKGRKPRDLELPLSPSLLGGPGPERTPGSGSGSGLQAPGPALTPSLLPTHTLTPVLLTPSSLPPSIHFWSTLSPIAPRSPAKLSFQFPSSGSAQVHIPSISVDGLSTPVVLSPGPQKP
Method in brief: as §1

[3] = target: T3, GABPA (Homo sapiens, UniProt Q06546 1-454); conditions: protein: recombinant; tags: N-terminal GST; dsDNA, one strand shown
T3 sequence: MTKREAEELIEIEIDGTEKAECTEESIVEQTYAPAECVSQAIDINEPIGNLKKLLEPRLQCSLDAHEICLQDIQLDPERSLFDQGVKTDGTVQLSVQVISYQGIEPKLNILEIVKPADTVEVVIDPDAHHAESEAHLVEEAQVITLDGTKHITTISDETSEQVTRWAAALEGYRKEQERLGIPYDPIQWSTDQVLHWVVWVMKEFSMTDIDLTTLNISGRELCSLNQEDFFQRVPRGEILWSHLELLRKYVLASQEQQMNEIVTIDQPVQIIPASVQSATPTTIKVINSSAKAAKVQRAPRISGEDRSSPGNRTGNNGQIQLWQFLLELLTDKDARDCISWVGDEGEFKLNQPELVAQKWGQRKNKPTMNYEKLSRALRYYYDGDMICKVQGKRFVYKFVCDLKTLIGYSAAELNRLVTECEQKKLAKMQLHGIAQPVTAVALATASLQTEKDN
Method in brief: as §1

[4] = target: T4, ERG (Homo sapiens, UniProt P11308 1-479); conditions: protein: recombinant; tags: N-terminal GST; dsDNA, one strand shown
T4 sequence: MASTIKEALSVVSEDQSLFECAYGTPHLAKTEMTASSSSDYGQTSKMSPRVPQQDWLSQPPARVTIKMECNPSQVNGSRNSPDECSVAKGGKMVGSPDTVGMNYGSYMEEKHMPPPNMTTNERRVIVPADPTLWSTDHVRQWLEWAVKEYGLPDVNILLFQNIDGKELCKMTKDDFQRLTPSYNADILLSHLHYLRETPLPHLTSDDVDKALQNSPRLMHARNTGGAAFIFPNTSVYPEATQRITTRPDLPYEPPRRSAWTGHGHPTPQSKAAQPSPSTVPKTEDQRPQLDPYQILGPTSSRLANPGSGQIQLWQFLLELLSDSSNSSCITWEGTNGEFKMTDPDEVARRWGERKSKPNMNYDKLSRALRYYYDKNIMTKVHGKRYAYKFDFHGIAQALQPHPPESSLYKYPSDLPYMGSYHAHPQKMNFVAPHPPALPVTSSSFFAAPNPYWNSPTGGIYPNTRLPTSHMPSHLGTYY
Method in brief: as §1

[5] = target: ELF1 (Homo sapiens, UniProt P32519 1-619); conditions: protein: recombinant; tags: N-terminal GST; dsDNA, one strand shown
Chain of ELF1 (P32519 whole entry): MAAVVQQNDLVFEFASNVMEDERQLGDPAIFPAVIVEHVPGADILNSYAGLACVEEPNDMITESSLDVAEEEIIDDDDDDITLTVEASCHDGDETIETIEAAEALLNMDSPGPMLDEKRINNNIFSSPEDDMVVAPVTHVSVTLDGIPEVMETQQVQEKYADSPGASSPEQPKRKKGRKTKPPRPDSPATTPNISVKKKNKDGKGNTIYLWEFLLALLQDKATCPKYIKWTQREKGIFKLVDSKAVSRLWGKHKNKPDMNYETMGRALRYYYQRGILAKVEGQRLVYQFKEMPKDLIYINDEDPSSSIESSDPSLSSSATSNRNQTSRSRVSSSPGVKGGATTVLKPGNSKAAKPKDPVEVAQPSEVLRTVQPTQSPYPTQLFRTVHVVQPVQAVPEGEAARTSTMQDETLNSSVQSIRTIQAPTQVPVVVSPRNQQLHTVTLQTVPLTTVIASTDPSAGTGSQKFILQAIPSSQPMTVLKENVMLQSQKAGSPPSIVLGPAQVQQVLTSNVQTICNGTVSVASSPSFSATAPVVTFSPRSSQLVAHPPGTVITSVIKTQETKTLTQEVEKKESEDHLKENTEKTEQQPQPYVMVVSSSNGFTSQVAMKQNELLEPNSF
Method in brief: as §1

[6] = target: T5, EHF (Homo sapiens, UniProt Q9NZC4 1-300); conditions: protein: recombinant; tags: N-terminal GST; dsDNA, one strand shown
T5 sequence: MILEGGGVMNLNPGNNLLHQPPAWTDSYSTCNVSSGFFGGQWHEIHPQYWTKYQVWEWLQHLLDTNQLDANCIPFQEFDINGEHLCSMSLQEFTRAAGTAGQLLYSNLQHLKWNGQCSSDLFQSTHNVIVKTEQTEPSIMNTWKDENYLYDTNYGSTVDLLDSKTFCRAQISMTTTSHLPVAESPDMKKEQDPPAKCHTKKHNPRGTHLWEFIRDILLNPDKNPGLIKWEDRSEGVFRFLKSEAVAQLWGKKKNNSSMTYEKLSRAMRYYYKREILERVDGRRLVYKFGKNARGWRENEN
Method in brief: as §1

[7] = target: SPI1 (Homo sapiens, UniProt P17947 1-270); conditions: protein: recombinant; tags: N-terminal GST; dsDNA, one strand shown
Method in brief: as §1

[8] = target: SPIB (Homo sapiens, UniProt Q01892 1-262); conditions: protein: recombinant; tags: N-terminal GST; dsDNA, one strand shown
Chain of SPIB (Q01892 whole entry): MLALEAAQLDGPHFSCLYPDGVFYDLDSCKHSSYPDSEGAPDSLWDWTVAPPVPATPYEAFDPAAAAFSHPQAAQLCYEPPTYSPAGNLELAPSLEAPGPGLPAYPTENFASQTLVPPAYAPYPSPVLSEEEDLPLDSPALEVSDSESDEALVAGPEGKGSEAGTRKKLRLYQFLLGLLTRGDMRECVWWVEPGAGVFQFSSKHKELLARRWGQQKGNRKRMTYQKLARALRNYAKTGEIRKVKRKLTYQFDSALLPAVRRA
Method in brief: as §1

[9] = target: T6, ELK3 (Homo sapiens, UniProt P41970 1-407); conditions: protein: recombinant; tags: N-terminal GST; dsDNA, one strand shown
T6 sequence: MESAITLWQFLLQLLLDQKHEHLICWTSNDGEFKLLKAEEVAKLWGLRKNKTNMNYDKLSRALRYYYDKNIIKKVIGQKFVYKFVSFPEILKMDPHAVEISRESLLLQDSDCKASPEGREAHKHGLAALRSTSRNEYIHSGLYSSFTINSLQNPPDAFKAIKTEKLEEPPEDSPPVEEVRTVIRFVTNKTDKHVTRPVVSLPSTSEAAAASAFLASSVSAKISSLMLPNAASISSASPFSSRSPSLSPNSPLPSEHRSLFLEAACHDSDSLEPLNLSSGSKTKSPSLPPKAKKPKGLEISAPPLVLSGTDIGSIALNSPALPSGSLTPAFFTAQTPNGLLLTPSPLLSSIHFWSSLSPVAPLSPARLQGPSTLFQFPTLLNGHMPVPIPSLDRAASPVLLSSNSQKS
Method in brief: as §1

[10] = target: T7, FEV (Homo sapiens, UniProt Q99581 1-238); conditions: protein: recombinant; tags: N-terminal GST; dsDNA, one strand shown
T7 sequence: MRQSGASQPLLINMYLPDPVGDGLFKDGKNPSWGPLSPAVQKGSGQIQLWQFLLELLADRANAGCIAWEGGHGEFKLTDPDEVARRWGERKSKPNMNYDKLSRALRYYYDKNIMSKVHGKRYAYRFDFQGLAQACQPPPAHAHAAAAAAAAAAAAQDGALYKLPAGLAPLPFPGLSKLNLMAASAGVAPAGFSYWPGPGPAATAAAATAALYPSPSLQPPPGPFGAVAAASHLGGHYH
Method in brief: as §1

[11] = target: ETV5 (Homo sapiens, UniProt P41161 1-510); conditions: protein: recombinant; tags: N-terminal GST; dsDNA, one strand shown
Chain of ETV5 (P41161 whole entry): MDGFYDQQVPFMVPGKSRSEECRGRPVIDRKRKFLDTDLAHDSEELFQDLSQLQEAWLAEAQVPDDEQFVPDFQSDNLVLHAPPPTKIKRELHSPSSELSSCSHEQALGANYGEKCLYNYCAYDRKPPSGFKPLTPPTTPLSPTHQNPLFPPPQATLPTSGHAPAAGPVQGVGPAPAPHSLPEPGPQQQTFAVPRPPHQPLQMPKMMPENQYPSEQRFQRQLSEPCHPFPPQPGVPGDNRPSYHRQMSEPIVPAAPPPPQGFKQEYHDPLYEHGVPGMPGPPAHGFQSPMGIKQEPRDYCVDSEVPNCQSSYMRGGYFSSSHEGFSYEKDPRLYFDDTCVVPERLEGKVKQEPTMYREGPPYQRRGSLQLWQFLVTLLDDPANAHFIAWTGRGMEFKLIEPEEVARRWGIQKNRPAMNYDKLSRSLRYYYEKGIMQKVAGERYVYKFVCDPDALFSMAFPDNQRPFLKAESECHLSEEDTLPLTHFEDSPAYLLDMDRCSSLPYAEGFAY
Method in brief: as §1

[12] = target: HSF1 (Homo sapiens, UniProt Q00613 1-529); conditions: protein: recombinant; tags: N-terminal GST; chain copies: 3; dsDNA, one strand shown
Chain of HSF1 (Q00613 whole entry): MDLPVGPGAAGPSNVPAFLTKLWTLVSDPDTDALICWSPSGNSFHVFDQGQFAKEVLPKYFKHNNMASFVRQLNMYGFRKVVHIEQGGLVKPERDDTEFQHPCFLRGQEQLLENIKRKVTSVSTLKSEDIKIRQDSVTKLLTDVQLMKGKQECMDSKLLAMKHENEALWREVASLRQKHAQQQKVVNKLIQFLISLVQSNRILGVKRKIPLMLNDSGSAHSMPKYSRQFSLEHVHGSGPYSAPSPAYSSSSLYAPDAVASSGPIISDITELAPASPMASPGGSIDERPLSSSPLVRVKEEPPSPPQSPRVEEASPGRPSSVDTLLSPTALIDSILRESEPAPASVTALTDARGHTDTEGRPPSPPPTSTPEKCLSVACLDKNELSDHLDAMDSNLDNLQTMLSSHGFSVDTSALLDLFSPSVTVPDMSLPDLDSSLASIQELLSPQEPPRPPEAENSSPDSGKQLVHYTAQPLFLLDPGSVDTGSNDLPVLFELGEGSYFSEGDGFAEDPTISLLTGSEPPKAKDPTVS
Method in brief: as §1

[13] = target: T8, SPIC (Homo sapiens, UniProt Q8N5J4 1-248); conditions: protein: recombinant; tags: N-terminal GST; dsDNA, one strand shown
T8 sequence: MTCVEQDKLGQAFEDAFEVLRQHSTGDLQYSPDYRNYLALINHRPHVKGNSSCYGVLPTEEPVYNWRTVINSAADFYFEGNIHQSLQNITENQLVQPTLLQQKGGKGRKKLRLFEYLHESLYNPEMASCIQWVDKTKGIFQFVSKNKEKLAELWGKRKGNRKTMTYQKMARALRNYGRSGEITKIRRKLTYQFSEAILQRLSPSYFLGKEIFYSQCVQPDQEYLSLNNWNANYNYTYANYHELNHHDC
Method in brief: as §1

[14] = target: ELF4 (Homo sapiens, UniProt Q99607 1-663); conditions: protein: recombinant; tags: N-terminal GST; dsDNA, one strand shown
Chain of ELF4 (Q99607 whole entry): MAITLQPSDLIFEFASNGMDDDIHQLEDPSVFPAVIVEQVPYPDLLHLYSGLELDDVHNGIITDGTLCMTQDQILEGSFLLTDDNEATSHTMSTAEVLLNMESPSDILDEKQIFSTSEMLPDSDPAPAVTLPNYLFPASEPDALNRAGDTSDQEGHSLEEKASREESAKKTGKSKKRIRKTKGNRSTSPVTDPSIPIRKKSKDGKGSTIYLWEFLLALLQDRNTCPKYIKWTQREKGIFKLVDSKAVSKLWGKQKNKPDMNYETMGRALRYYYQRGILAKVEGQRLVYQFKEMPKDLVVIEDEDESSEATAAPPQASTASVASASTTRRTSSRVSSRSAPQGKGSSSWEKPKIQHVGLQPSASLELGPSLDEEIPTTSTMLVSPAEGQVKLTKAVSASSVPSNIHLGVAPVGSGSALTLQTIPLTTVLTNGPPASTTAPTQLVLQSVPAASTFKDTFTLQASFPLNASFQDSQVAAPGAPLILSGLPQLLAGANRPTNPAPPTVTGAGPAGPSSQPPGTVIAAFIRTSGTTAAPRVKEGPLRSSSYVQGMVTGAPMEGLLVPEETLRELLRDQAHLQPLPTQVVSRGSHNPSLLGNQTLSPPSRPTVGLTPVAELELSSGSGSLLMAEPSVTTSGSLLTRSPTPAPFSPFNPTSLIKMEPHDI
Method in brief: as §1

[15] = target: T9, ELK4 (Homo sapiens, UniProt P28324-2 1-405); conditions: protein: recombinant; tags: N-terminal GST; dsDNA, one strand shown
T9 sequence: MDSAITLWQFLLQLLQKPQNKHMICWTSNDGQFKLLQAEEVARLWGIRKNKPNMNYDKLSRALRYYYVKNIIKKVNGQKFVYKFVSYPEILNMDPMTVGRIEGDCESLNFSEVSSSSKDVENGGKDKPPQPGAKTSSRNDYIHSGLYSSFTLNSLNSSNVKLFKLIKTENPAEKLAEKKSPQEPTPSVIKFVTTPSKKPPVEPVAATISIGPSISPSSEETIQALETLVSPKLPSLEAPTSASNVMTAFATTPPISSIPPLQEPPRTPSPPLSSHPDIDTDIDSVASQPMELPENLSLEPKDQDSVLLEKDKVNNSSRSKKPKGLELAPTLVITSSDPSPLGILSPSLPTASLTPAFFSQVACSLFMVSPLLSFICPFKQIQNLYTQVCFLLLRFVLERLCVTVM
Method in brief: as §1

[16] = target: T10, ETV2 (Homo sapiens, UniProt O00321 1-342); conditions: protein: recombinant; tags: N-terminal GST; dsDNA, one strand shown
T10 sequence: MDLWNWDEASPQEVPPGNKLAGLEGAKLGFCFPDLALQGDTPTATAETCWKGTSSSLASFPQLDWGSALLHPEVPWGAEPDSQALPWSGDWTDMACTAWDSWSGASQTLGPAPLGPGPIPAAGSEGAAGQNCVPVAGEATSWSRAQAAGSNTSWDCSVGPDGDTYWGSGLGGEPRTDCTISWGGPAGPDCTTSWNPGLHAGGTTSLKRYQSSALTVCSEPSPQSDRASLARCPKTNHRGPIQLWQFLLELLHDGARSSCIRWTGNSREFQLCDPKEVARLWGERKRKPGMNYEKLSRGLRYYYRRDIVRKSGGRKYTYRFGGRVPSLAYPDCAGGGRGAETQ
Method in brief: as §1

[17] = target: T11, ELF3 (Homo sapiens, UniProt P78545 1-371); conditions: protein: recombinant; tags: N-terminal GST; dsDNA, one strand shown
T11 sequence: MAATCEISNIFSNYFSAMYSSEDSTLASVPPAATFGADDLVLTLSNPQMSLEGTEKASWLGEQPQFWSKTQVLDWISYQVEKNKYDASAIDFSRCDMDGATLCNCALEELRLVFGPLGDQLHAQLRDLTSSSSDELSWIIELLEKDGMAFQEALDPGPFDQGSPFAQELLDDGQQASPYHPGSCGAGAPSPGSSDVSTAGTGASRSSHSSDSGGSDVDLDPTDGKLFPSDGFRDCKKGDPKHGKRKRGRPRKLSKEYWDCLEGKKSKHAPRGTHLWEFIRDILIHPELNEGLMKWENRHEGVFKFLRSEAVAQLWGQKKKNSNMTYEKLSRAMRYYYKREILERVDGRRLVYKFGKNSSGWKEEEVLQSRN
Method in brief: as §1

[18] = target: ETV1 (Homo sapiens, UniProt P50549 1-477); conditions: protein: recombinant; tags: N-terminal GST; dsDNA, one strand shown
Chain of ETV1 (P50549 whole entry): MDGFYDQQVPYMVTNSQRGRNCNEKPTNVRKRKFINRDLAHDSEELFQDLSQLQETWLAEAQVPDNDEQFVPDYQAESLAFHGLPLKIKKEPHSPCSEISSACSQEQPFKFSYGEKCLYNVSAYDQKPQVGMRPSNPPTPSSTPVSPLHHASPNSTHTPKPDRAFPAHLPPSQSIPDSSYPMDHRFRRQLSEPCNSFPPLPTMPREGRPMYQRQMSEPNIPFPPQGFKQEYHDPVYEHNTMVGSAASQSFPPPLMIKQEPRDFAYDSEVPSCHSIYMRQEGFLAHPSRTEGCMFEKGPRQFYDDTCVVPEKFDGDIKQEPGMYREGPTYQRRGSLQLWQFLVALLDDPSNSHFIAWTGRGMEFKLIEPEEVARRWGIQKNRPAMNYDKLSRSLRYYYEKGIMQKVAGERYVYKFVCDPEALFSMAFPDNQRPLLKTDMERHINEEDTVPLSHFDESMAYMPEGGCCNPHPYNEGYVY
Method in brief: as §1

CTTGTC
binding signal [1]: 1.17 fold enrichment (6-mer frequency, TF over GST control) | binding signal [2]: 1.33 fold enrichment (6-mer frequency, TF over GST control) | binding signal [3]: 1.32 fold enrichment (6-mer frequency, TF over GST control) | binding signal [4]: 1.19 fold enrichment (6-mer frequency, TF over GST control) | binding signal [5]: 1.22 fold enrichment (6-mer frequency, TF over GST control) | binding signal [6]: 1.19 fold enrichment (6-mer frequency, TF over GST control) | binding signal [7]: 1.35 fold enrichment (6-mer frequency, TF over GST control) | binding signal [8]: 1.23 fold enrichment (6-mer frequency, TF over GST control) | binding signal [9]: 1.34 fold enrichment (6-mer frequency, TF over GST control) | binding signal [10]: 1.23 fold enrichment (6-mer frequency, TF over GST control) | binding signal [11]: 1.34 fold enrichment (6-mer frequency, TF over GST control) | binding signal [12]: 1.07 fold enrichment (6-mer frequency, TF over GST control) | binding signal [13]: 1.14 fold enrichment (6-mer frequency, TF over GST control) | binding signal [14]: 1.41 fold enrichment (6-mer frequency, TF over GST control) | binding signal [15]: 1.33 fold enrichment (6-mer frequency, TF over GST control) | binding signal [16]: 1.08 fold enrichment (6-mer frequency, TF over GST control) | binding signal [17]: 1.32 fold enrichment (6-mer frequency, TF over GST control) | binding signal [18]: 1.27 fold enrichment (6-mer frequency, TF over GST control)
